Results published in PubChem BioAssay AID1159580 (chemical genetic matrix, 2015).
Values joined by “and” are separate entries in the source; they are usually repeats but may differ in a detail not shown here. Equal entries are not always repeated. About 2,000 (36%) of roughly 5,500 compounds were called active. Roughly 18% stayed inconclusive and do not appear here. Cut-off read from the data, not from the text of the source: active = normalized growth mostly below about 0.91 (no sharp cut-off); inconclusive = no clear call, values can overlap the other calls; inactive = mostly above about 0.92. The list shows a part of the results.

Assay: chemical genetic growth profiling, strain panel (AID 1159580);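 note: tested at 20 µM; growth read once vehicle control cultures reached saturation at 30 °C; 1 = growth at the plate median or of vehicle wells; lower values mean less growth of the strain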
Details: growth OD

Measured: normalized growth

COc1ccc(Cl)cc1C(=O)NCCc1ccc(S(=O)(=O)NC(=O)NC2CCCCC2)cc1
inactive: S. cerevisiae deletion strains, locus YJR075W, strain HOC1, active compounds read low 0.98 and 0.984 | S. cerevisiae deletion strains, locus YKL009W, strain mrt4, active compounds read low 1.02 | S. cerevisiae deletion strains, locus YKL068W, active compounds read low 1.04 | S. cerevisiae deletion strains, locus YKL085W, strain MDH1 (second series), active compounds read low 0.977 | S. cerevisiae deletion strains, locus YKL085W, strain MDH1, active compounds read low 0.977 | S. cerevisiae deletion strains, locus YKL160W, strain elf1, active compounds read low 1.01 | S. cerevisiae deletion strains, locus YKL190W, strain CNB1, active compounds read low 0.945 | S. cerevisiae deletion strains, locus YKR001C, strain vps1, active compounds read low 0.997 | S. cerevisiae deletion strains, locus YKR026C, strain gcn3, active compounds read low 0.989 | S. cerevisiae deletion strains, locus YKR091W, strain srl3, active compounds read low 0.993 | S. cerevisiae deletion strains, locus YLL001W, strain dnm1, active compounds read low 1.01 | S. cerevisiae deletion strains, locus YLL026W, active compounds read low 0.995 | S. cerevisiae deletion strains, locus YLL041C, strain sdh2, active compounds read low 1 | S. cerevisiae deletion strains, locus YLR027C, strain aat2, active compounds read low 1.01 | S. cerevisiae deletion strains, locus YLR039C, strain RIC1, active compounds read low 0.963 | S. cerevisiae deletion strains, locus YLR058C, strain SHM2, active compounds read low 0.972 | S. cerevisiae deletion strains, locus YLR102C, strain apc9, active compounds read low 0.989 | S. cerevisiae deletion strains, locus YLR113W, strain HOG1, active compounds read low 1.01 | S. cerevisiae deletion strains, locus YLR221C, strain rsa3, active compounds read low 1 | S. cerevisiae deletion strains, locus YLR258W, strain gsy2, active compounds read low 0.982 | S. cerevisiae deletion strains, locus YLR262C, strain YPT6 (second series), active compounds read low 0.999 | S. cerevisiae deletion strains, locus YLR262C, strain YPT6, active compounds read low 0.915 | S. cerevisiae deletion strains, locus YLR268W, strain sec22, active compounds read low 0.966 | S. cerevisiae deletion strains, locus YLR320W, strain mms22, active compounds read low 1 | S. cerevisiae deletion strains, locus YLR330W, strain CHS5, active compounds read low 0.994 | S. cerevisiae deletion strains, locus YLR342W, strain FKS1 (second series), active compounds read low 1.1 | S. cerevisiae deletion strains, locus YLR342W, strain FKS1, active compounds read low 1.01 | S. cerevisiae deletion strains, locus YLR357W, strain rsc2, active compounds read low 0.998 | S. cerevisiae deletion strains, locus YLR370C, strain arc18, active compounds read low 0.998 | S. cerevisiae deletion strains, locus YLR371W, strain rom2, active compounds read low 1.01 | S. cerevisiae deletion strains, locus YLR384C, strain iki3, active compounds read low 1 | S. cerevisiae deletion strains, locus YLR418C, strain cdc73, active compounds read low 0.944 | S. cerevisiae deletion strains, locus YML016C, strain PPZ1, active compounds read low 0.987 | S. cerevisiae deletion strains, locus YML032C, strain rad52, active compounds read low 1.02 | S. cerevisiae deletion strains, locus YML120C, strain ndi1, active compounds read low 1.02 | S. cerevisiae deletion strains, locus YML124C, strain tub3, active compounds read low 1 | S. cerevisiae deletion strains, locus YMR058W, strain fet3, active compounds read low 0.999 | S. cerevisiae deletion strains, locus YMR078C, strain ctf18, active compounds read low 0.998 | S. cerevisiae deletion strains, locus YMR125W, strain sto1, active compounds read low 0.992 | S. cerevisiae deletion strains, locus YMR129W, active compounds read low 1.01 | S. cerevisiae deletion strains, locus YMR205C, strain PFK2, active compounds read low 1 | S. cerevisiae deletion strains, locus YMR223W, strain ubp8, active compounds read low 1.05 | S. cerevisiae deletion strains, locus YMR231W, strain pep5, active compounds read low 1.01 | S. cerevisiae deletion strains, locus YMR263W, strain SAP30, active compounds read low 0.961 and 1 | S. cerevisiae deletion strains, locus YMR307W, strain GAS1, active compounds read low 1.06 and 0.976 | S. cerevisiae deletion strains, locus YNL067W, strain RPL9B, active compounds read low 0.951 | S. cerevisiae deletion strains, locus YNL071W, strain lat1, active compounds read low 1.01 | S. cerevisiae deletion strains, locus YNL128W, strain TEP1, active compounds read low 0.911 | S. cerevisiae deletion strains, locus YNL153C, strain GIM3, active compounds read low 0.943 and 1.04 | S. cerevisiae deletion strains, locus YNL175C, strain NOP13, active compounds read low 1 | S. cerevisiae deletion strains, locus YNL183C, strain NPR1, active compounds read low 0.947 | S. cerevisiae deletion strains, locus YNL197C, strain WHI3, active compounds read low 1.01 | S. cerevisiae deletion strains, locus YNL209W, strain ssb2, active compounds read low 1.01 | S. cerevisiae deletion strains, locus YNL224C, strain SQS1, active compounds read low 1.01 | S. cerevisiae deletion strains, locus YNL233W, strain BNI4, active compounds read low 0.978 | S. cerevisiae deletion strains, locus YNL248C, strain rpa49, active compounds read low 1.01 | S. cerevisiae deletion strains, locus YNL250W, strain rad50, active compounds read low 0.969 | S. cerevisiae deletion strains, locus YNL271C, strain bni1, active compounds read low 0.999 | S. cerevisiae deletion strains, locus YNL298W, strain CLA4, active compounds read low 0.987 | S. cerevisiae deletion strains, locus YNL307C, strain MCK1, active compounds read low 1.03 | S. cerevisiae deletion strains, locus YNL322C, strain KRE1 (second series), active compounds read low 0.999 | S. cerevisiae deletion strains, locus YNL322C, strain KRE1, active compounds read low 0.975 | S. cerevisiae deletion strains, locus YNR049C, strain mso1, active compounds read low 1 | S. cerevisiae deletion strains, locus YNR052C, strain pop2, active compounds read low 1 | S. cerevisiae deletion strains, locus YOL006C, strain TOP1, active compounds read low 0.875 | S. cerevisiae deletion strains, locus YOL012C, strain htz1 1.15 | S. cerevisiae deletion strains, locus YOL147C, strain pex11, active compounds read low 1 | S. cerevisiae deletion strains, locus YOR001W, strain rrp6, active compounds read low 1.01 | S. cerevisiae deletion strains, locus YOR061W, strain CKA2, active compounds read low 0.96 | S. cerevisiae deletion strains, locus YOR069W, strain VPS5, active compounds read low 1 | S. cerevisiae deletion strains, locus YOR070C, strain gyp1, active compounds read low 0.995 | S. cerevisiae deletion strains, locus YOR080W, strain dia2, active compounds read low 0.987 | S. cerevisiae deletion strains, locus YOR083W, strain WHI5 (second series), active compounds read low 1.07 | S. cerevisiae deletion strains, locus YOR083W, strain WHI5, active compounds read low 1.01 | S. cerevisiae deletion strains, locus YOR106W, strain vam3, active compounds read low 1.01 | S. cerevisiae deletion strains, locus YOR136W, strain idh2, active compounds read low 0.996 | S. cerevisiae deletion strains, locus YOR144C, strain elg1, active compounds read low 0.999 | S. cerevisiae deletion strains, locus YOR184W, strain ser1, active compounds read low 1.06 | S. cerevisiae deletion strains, locus YOR231W, strain MKK1, active compounds read low 0.994 | S. cerevisiae deletion strains, locus YOR265W, strain rbl2, active compounds read low 1 | S. cerevisiae deletion strains, locus YOR270C, strain vph1, active compounds read low 0.998 | S. cerevisiae deletion strains, locus YOR290C, strain snf2, active compounds read low 0.938 | S. cerevisiae deletion strains, locus YOR316C, strain cot1, active compounds read low 0.994 | S. cerevisiae deletion strains, locus YPL051W, strain arl3, active compounds read low 1.01 | S. cerevisiae deletion strains, locus YPL055C, strain LGE1, active compounds read low 0.877 | S. cerevisiae deletion strains, locus YPL078C, strain atp4, active compounds read low 1.01 | S. cerevisiae deletion strains, locus YPL106C, strain sse1, active compounds read low 1.02 | S. cerevisiae deletion strains, locus YPL240C, strain hsp82, active compounds read low 1 | S. cerevisiae deletion strains, locus YPL241C, strain CIN2, active compounds read low 0.972 and 1.01 | S. cerevisiae deletion strains, locus YPL256C, strain CLN2, active compounds read low 1.01 | S. cerevisiae deletion strains, locus YPR119W, strain clb2, active compounds read low 0.986 | S. cerevisiae deletion strains, locus YPR141C, strain kar3, active compounds read low 0.976 | S. cerevisiae deletion strains, locus YPR163C, strain tif3, active compounds read low 1 | S. cerevisiae deletion strains, locus YPR167C, strain met16, active compounds read low 0.993 | S. cerevisiae deletion strains, strain wtn01, active compounds read low 0.98 | S. cerevisiae strains, strain wild type, active compounds read low 0.97
